# B1: OTUNa For/Rev_16 (dsDNA)
# DNA 1: AGATTACCCATTATAAAATGGGTACATATT
# DNA 2: AATATGTACCCATTTTATAATGGGTAATCT
# B2: OTUNa For/Rev_17 (dsDNA)
# DNA 1: TTATAAAATGGGTACATATTTCCCTTATGC
# DNA 2: GCATAAGGGAAATATGTACCCATTTTATAA
# B3: OTUNa For/Rev_18 (dsDNA)
# DNA 1: GGGTACATATTTCCCTTATGCTCTTACAAA
# DNA 2: TTTGTAAGAGCATAAGGGAAATATGTACCC
# B4: OTUNa For/Rev_7 (dsDNA)
# DNA 1: CAATATATTGTGTCACAAAAGTGTGACAAT
# DNA 2: ATTGTCACACTTTTGTGACACAATATATTG
# B5: OTUNa For/Rev_8 (dsDNA)
# DNA 1: TGTCACAAAAGTGTGACAATTTAATTTTTG
# DNA 2: CAAAAATTAAATTGTCACACTTTTGTGACA
# B6: OTUNa For/Rev_9 (dsDNA)
# DNA 1: GTGTGACAATTTAATTTTTGTGACCCCCAT
# DNA 2: ATGGGGGTCACAAAAATTAAATTGTCACAC
# B7: OTUNA.4 (dsDNA)
# DNA 1: TTAATTTTTGTGACCCCCATAAGATAAATG
# DNA 2: CATTTATCTTATGGGGGTCACAAAAATTAA
# B8: OTUNa For/Rev_11 (dsDNA)
# DNA 1: TGACCCCCATAAGATAAATGTTTAAAACCC
# DNA 2: GGGTTTTAAACATTTATCTTATGGGGGTCA
# B9: OTUNa For/Rev_12 (dsDNA)
# DNA 1: AAGATAAATGTTTAAAACCCTTGAAATATC
# DNA 2: GATATTTCAAGGGTTTTAAACATTTATCTT
# B10: ossA408 (dsDNA)
# DNA 1: TTATAGGCGCCTAATA
# DNA 2: TATTAGGCGCCTATAA
# B11: OT408 For/Rev_7 (dsDNA)
# DNA 1: GTACAGACACAATATATAGGGGTACATTTT
# DNA 2: AAAATGTACCCCTATATATTGTGTCTGTAC
# B12: OT408 For/Rev_8 (dsDNA)
# DNA 1: AATATATAGGGGTACATTTTGGGTACAAAA
# DNA 2: TTTTGTACCCAAAATGTACCCCTATATATT
# B13: OT408 For/Rev_9 (dsDNA)
# DNA 1: GGTACATTTTGGGTACAAAACGGTTTTATA
# DNA 2: TATAAAACCGTTTTGTACCCAAAATGTACC
# B14: OT408 For/Rev_10 (dsDNA)
# DNA 1: GGGTACAAAACGGTTTTATAGGCGCCTAAT
# DNA 2: ATTAGGCGCCTATAAAACCGTTTTGTACCC
# B15: OT408.5 (dsDNA)
# DNA 1: CGGTTTTATAGGCGCCTAATAAAAACCTCT
# DNA 2: AGAGGTTTTTATTAGGCGCCTATAAAACCG
# B16: OT408 For/Rev_12 (dsDNA)
# DNA 1: GGCGCCTAATAAAAACCTCTGTATCCCTTG
# DNA 2: CAAGGGATACAGAGGTTTTTATTAGGCGCC
# B17: OT408 For/Rev_13 (dsDNA)
# DNA 1: AAAAACCTCTGTATCCCTTGAAATGTCTGG
# DNA 2: CCAGACATTTCAAGGGATACAGAGGTTTTT
# B18: OT408 For/Rev_14 (dsDNA)
# DNA 1: GTATCCCTTGAAATGTCTGGCTTCGCCAGA
# DNA 2: TCTGGCGAAGCCAGACATTTCAAGGGATAC
# B19: OT408 For/Rev_15 (dsDNA)
# DNA 1: AAATGTCTGGCTTCGCCAGACCCACCTTTT
# DNA 2: AAAAGGTGGGTCTGGCGAAGCCAGACATTT
# B20: OT408 For/Rev_17 (dsDNA)
# DNA 1: CCCACCTTTTTAATAGGTGGCAAATTTCCC
# DNA 2: GGGAAATTTGCCACCTATTAAAAAGGTGGG
# Tests used:
# Details in all cases: protein: recombinant; tags: His6-TEV, cleaved; chain copies: 4
# [1] = target: T1, SmpOUNa (plasmid pC02); assay: SPR (ReDCaT); 300 mM NaCl; 10 mM HEPES, 3 mM EDTA, 0.05% Tween 20, NaCl 150 mM (SmpO49 screens), 300 mM (SmpO45, SmpO408, SmpOUNa screens) or 250 mM (Table S4); pH and temperature not stated; protein 1 uM; high values mean tight binding
# T1 chain: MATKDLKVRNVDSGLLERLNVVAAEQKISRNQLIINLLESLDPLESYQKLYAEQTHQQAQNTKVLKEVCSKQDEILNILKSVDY
# In short: (§1)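 The running buffer was 10 mM HEPES, 300 mM NaCl, 3 mM EDTA, 0.05% Tween 20, and protein at 1 μM was injected at 30 μl/min for 60 s contact and 60 s dissociation. The protein had been expressed in E. coli BL21(DE3)pLysS, cleaved of its tag, and purified by nickel-affinity and size-exclusion chromatography. OriT oligonucleotides were captured at 1 μM on Fc2 of a Biacore T200 SA chip by reusable DNA capture, and a linker was captured on Fc1. Values are DNA binding expressed as %Rmax.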
# [2] = target: T2, SmpO408 (Staphylococcus aureus M0408); assay: SPR (ReDCaT); 250 mM NaCl; 10 mM HEPES, 3 mM EDTA, 0.05% Tween 20, NaCl 150 mM (SmpO49 screens), 300 mM (SmpO45, SmpO408, SmpOUNa screens) or 250 mM (Table S4); pH and temperature not stated; protein 1 uM; high values mean tight binding
# T2 chain: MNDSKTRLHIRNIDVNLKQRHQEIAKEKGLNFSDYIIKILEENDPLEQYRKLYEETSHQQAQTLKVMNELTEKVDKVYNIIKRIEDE
# [3] = target: T2, SmpO408; assay: SPR (ReDCaT); 300 mM NaCl; 10 mM HEPES, 3 mM EDTA, 0.05% Tween 20, NaCl 150 mM (SmpO49 screens), 300 mM (SmpO45, SmpO408, SmpOUNa screens) or 250 mM (Table S4); pH and temperature not stated; protein 1 uM; high values mean tight binding
# In short: as §1
binder,measurement,setting,value
B1,binding signal,[1],12.5 ± 0.926 %Rmax
B2,binding signal,[1],9.96 ± 0.667 %Rmax
B3,binding signal,[1],26.2 ± 1.85 %Rmax
B4,binding signal,[1],3.471 ± 0.00557 %Rmax
B5,binding signal,[1],17 ± 0.439 %Rmax
B6,binding signal,[1],53.342 ± 0.0463 %Rmax
B7,binding signal,[1],58.4 ± 1.36 %Rmax
B8,binding signal,[1],18.2 ± 1.39 %Rmax
B9,binding signal,[1],1.56 ± 0.168 %Rmax
B10,binding signal,[2],52.8 %Rmax
same,binding signal,[3],63.9 ± 1.02 %Rmax
B11,binding signal,[3],7.42 %Rmax
B12,binding signal,[3],5.29 %Rmax
B13,binding signal,[3],4.6 %Rmax
B14,binding signal,[3],71.2 %Rmax
B15,binding signal,[3],109 %Rmax
B16,binding signal,[3],25.9 %Rmax
B17,binding signal,[3],4.19 %Rmax
B18,binding signal,[3],8.57 %Rmax
B19,binding signal,[3],14.3 %Rmax
B20,binding signal,[3],64.6 %Rmax

# — paper PMC8136818, “Evolving origin-of-transfer sequences on staphylococcal conjugative and mobilizable plasmids—who’s mimicking whom?”
